Results on ten compounds are retold here after PubChem BioAssay.

The assay can be described thus: differential killing of epithelial or mesenchymal cells, primary screen, imaging, PC-3E GFP, TEM4-18 mCherry, co-culture (AID 1345086).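 Further: cells exposed to compound for 72 h before imaging.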 Conditions: imaging cell counts, measured here: mesenchymal TEM4-18 mCherry cell survival, at 1 µM.
Consider `CCC(CCC(C)[C@H]1CCC2C3CC=C4C[C@@H](O)CC[C@]4(C)C3CC[C@@]21C)C(C)C` (stereo not given in full), for which the normalised cell number came to 1.08.
The same measure for `COc1ccc(-c2cc(=O)c3c(O)cc(OC)cc3o2)cc1`: 1.24; for `Cc1nc(COP(=O)(O)O)cc(CN(CCN(CC(=O)O)Cc2cc(COP(=O)(O)O)nc(C)c2[O-])CC(=O)O)c1[O-].[Mn+2]`: 1.12.
For the compound `COc1c(F)c(F)cc2c(=O)c(C(=O)NO)cn(C3CC3)c12`, the normalised cell number was found to be 1.04.
The same measure for `C[C@@H]1CC[C@@]23CCC4(C)[C@@](C=CC5[C@@]6(C)CCC(=O)C(C)(C)C6CC[C@]54C)(OC2=O)C3[C@H]1C` (stereo not given in full): 0.98.
Regarding `O=C1CCC[C@@H](N2C(=S)OC[C@H]2c2ccccc2)C1`, the normalised cell number was 1.01.
The same measure for `NCC1O[C@@H](OC2C(N)C[C@@H](N)C(O)[C@H]2OC2OC(CO)C(OC3OC(CN)[C@@H](O)C(O)[C@H]3N)C2O)C(N)[C@@H](O)C1O` (stereo not given in full): 0.99.
As for `COC(=O)c1ccc(C(CC(C)C)NC(C)=O)o1` (stereo not given), the normalised cell number was 1.12.
The figure for `c1ccc(OCC2CCNC2)cc1` (stereo not given) is 0.97.
In the case of `Oc1ccc2ccccc2c1Oc1ccc2ccccc2c1`, the normalised cell number is 0.79.
